# Test results taken from the supplement of paper PMC9135407.
# Values joined by “and” are separate entries in the source; they are usually repeats but may differ in a detail not shown here. Equal entries are not always repeated. Among all 5,800 compounds or so, about 620 (11%) showed activity. This is one part of a sample in which actives are shown more often than they occur. Values without a mark were called inactive.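 Rule for the calls: active = score above a cut-off or among the top three wells of a plate; in these data no inactive exceeds 0.85.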
# Tested on: primary human hepatic stellate cells (donor 1)
# Assay: scaled lipid accumulation score (0 = DMSO-like, 1 = nortriptyline-like); higher = stronger HSC inactivation (lipid re-accumulation), active = hit call of the paper
# Settings: 48 h
# [1] = library stock concentration: 1 mM
# [2] = library stock concentration: 3.33 mM
# [3] = library stock concentration: 10 mM
smiles,measurement,setting,value
CCCCCCC(C)(C)c1ccc([C@@H]2C[C@H](O)CC[C@H]2CCCO)c(O)c1,scaled lipid accumulation score,[1],0.004
CN/C(=N\S(=O)(=O)c1ccc(Cl)cc1)N1C[C@H](c2ccccc2)C(c2ccc(Cl)cc2)=N1,scaled lipid accumulation score,[1],≤ 0
COC[C@H]1OC(=O)c2coc3c2[C@@]1(C)C1=C(C3=O)[C@@H]2CCC(=O)[C@@]2(C)C[C@H]1OC(C)=O [Wortmannin],scaled lipid accumulation score,[2],≤ 0
same,scaled lipid accumulation score,[3],≤ 0
CCOC(=O)c1ncn2c1CN(C)C(=O)c1cc(N=[N+]=[N-])ccc1-2,scaled lipid accumulation score,[3],≤ -0.001
CC1=CCCC2C1(C)CCC(C)C2(C)CC/C(C)=C/Cn1c[n+](C)c2c(N)ncnc21 (stereo not drawn) [Agelasine (stereochemistry of diterpene unknown)],scaled lipid accumulation score,[3],0.317
COc1ccc(N(C(=O)Oc2c(C)cccc2C)c2ccnc(Nc3ccc(N4CCN(C)CC4)cc3)n2)c(OC)c1,scaled lipid accumulation score,library stock concentration: 80 uM,0.038
same,scaled lipid accumulation score,library stock concentration: 400 uM,0.193
same,scaled lipid accumulation score,library stock concentration: 2 mM,≤ 0
same,scaled lipid accumulation score,[2],0.656
same,scaled lipid accumulation score,[3],0.815 and 0.679
COc1ccc(-n2nc(C(F)(F)F)cc2-c2ccc(Cl)cc2)cc1,scaled lipid accumulation score,[3],0.006
COc1ccc(/C=C/C(=O)CC(=O)/C=C/c2ccc(OC)c(OC)c2)cc1OC [Dimethoxycurcumin],scaled lipid accumulation score,[1],≤ 0
CCCCC/C=C\C/C=C\C/C=C\C/C=C\CCCC(=O)NC[C@@H](C)O [R-2 Methanandamide],scaled lipid accumulation score,[1],≤ 0
COC[C@@H]([C@H](O)[C@H](O)C(=O)NCC[C@H](C)c1nc(/C=C/C[C@@H]2O[C@]3(C[C@@H](O)[C@@H]2C)O[C@H]([C@H](C[C@H](O)[C@H](C)[C@H](O)[C@H](C)/C=C(C)/C(C)=C/C=C/C(C)=C\C#N)OC)[C@H](OP(=O)(O)O)C3(C)C)co1)N(C)C [Calyculin A],scaled lipid accumulation score,library stock concentration: 500 uM,0.228
C=C1[C@@H](C)[C@H]2[C@H](Cc3ccccc3)NC(=O)[C@]23OC(=O)/C=C/[C@H](O)CCC[C@@H](C)C/C=C/[C@H]3[C@@H]1O [Cytochalasin B],scaled lipid accumulation score,library stock concentration: 10.4 mM,0.806
C=C1[C@@H](C)[C@H]2[C@H](Cc3ccccc3)NC(=O)C23[C@H](OC(C)=O)/C=C/[C@](C)(O)C(=O)[C@@H](C)C/C=C/[C@H]3[C@@H]1O (stereo partly drawn) [Cytochalasin D],scaled lipid accumulation score,library stock concentration: 9.9 mM,0.918 (active)
CC[C@@H](C)C(=O)O[C@H]1[C@H](O)[C@H]2[C@@H](CN3C[C@@H](C)CC[C@H]3[C@@]2(C)O)[C@@H]2C[C@]34O[C@]5(O)[C@@H](OC(=O)[C@](C)(O)[C@@H](C)O)CC[C@@]3(C)[C@@H]5[C@@H](OC(C)=O)[C@@H](OC(C)=O)[C@H]4[C@@]21O (stereo in doubt) [Protoveratrine b],scaled lipid accumulation score,[3],≤ 0
